Measured values: PubChem BioAssay (NCI)
This is part of a sample that, as a whole, favours compounds with a hit. Of some 79,000 tested, about 15% had one in any assay. Unmarked numbers belong to inactive results. The source made the active and inactive calls. Cut-off read from the data, not from the text of the source: active = growth inhibition above about 70%; inactive = the rest.

Experiments:
[1] = NCI Yeast Anticancer Drug Screen. Data for the rad50 strain (AID 155);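 note: 0% = growth of vehicle-only cultures of the same strain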; details: S. cerevisiae rad50 strain growth inhibition, active compounds read high
Outline: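 A DNA repair-deficient yeast mutant serves as the test organism; compound-induced growth inhibition is calculated against vehicle-treated cells.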

[2] = NCI Yeast Anticancer Drug Screen. Data for the mec2-1 strain (AID 157); details: S. cerevisiae mec2-1 strain, active compounds read high
Outline: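 Compounds were applied to mec2-1 yeast cells. Their growth was then compared with that of vehicle-treated cultures to give growth inhibition.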

[3] = NCI Yeast Anticancer Drug Screen. Data for the sgs1 mgt1 strain (AID 161);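 note: 0% = growth of cultures given vehicle only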; details: S. cerevisiae sgs1 mgt1 strain, active compounds read high
Outline: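 Yeast cells carrying a defined DNA-repair defect were exposed to test compounds. Growth inhibition was measured relative to vehicle-treated controls.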

[4] = NCI Yeast Anticancer Drug Screen. Data for the cln2 rad14 strain (AID 165);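 note: 0% = growth equal to vehicle treated cultures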; details: S. cerevisiae cln2 rad14 strain, active compounds read high
Outline: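 Strain: cln2 rad14 yeast, altered in cell cycle control and DNA damage repair. Read-out: growth inhibition vs vehicle.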

[5] = NCI Yeast Anticancer Drug Screen. Data for the bub3 strain (AID 167); details: S. cerevisiae bub3 mutant strain, active compounds read high
Outline: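 Inhibition values come from growth of compound-treated mutant yeast normalised to vehicle-treated controls.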

[6] = NCI Yeast Anticancer Drug Screen. Data for the mlh1 rad18 strain (AID 175); details: S. cerevisiae mlh1 rad18 strain growth inhibition, active compounds read high
Outline: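 A repair-deficient yeast strain is exposed to test compound, and growth is scored relative to vehicle-treated controls.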

[7] = at 5.0 µM (retest, dose inferred, filed as 0.5)
[8] = at 50.0 µM (retest, dose inferred, filed as 5.0)

SMILES	growth inhibition [1, 7]	growth inhibition [1, 8]	growth inhibition ([1]; at 50.0 µM)	growth inhibition [2, 7]	growth inhibition [2, 8]	growth inhibition ([2]; at 50.0 µM)	growth inhibition [3, 7]	growth inhibition [3, 8]	growth inhibition ([3]; at 50.0 µM)	growth inhibition [4, 7]	growth inhibition [4, 8]	growth inhibition ([4]; at 50.0 µM)	growth inhibition [5, 7]	growth inhibition [5, 8]	growth inhibition ([5]; at 50.0 µM)	growth inhibition [6, 7]	growth inhibition [6, 8]	growth inhibition ([6]; at 50.0 µM)
COc1cc(/C=C/C(=O)CC(=O)/C=C/c2ccc(O)c(OC)c2)ccc1O	55%	95% (active)	83.8% (active)	74% (active)	93% (active)	87.1% (active)	20%	89% (active)	88% (active)	15%	88% (active)	84.3% (active)	27%	80% (active)	83.7% (active)	55%	91% (active)	85.5% (active)
Cc1nn(CCO)c(C)c1N=[N+]([O-])c1c(C)nn(CCO)c1C	12%	98% (active)	88.8% (active)	12%	98% (active)	91.8% (active)	24%	98% (active)	89.3% (active)	9%	95% (active)	86% (active)	20%	97% (active)	90.6% (active)	27%	98% (active)	89.1% (active)
CCCCCCCCCCCCCCCCSC(=NCC)NCC	99% (active)	99% (active)	99.3% (active)	67%	99% (active)	99.7% (active)	98% (active)	100% (active)	99.6% (active)	23%	99% (active)	98.3% (active)	81% (active)	99% (active)	99.5% (active)	98% (active)	99% (active)	99.3% (active)
COc1cc(/C=C/c2ccnc3ccccc23)cc(OC)c1OC	30%	59%	43.4%	34%	68%	79.3% (active)	14%	93% (active)	88.2% (active)	25%	45%	65.3%	43%	92% (active)	72.6% (active)	45%	81% (active)	22.2%
CC(C)(C)CC(C)(C)c1ccc(OCCOCCSC(=N)N)cc1	5%	99% (active)	46.4%	-3%	100% (active)	47%	23%	99% (active)	40.1%	13%	99% (active)	99.2% (active)	5%	99% (active)	99.5% (active)	24%	98% (active)	97.6% (active)
N#CC(=C1SCS1)[N+](=O)[O-]	91% (active)	99% (active)	91.1% (active)	98% (active)	100% (active)	92.4% (active)	98% (active)	100% (active)	92% (active)	31%	99% (active)	92.2% (active)	95% (active)	99% (active)	89.9% (active)	98% (active)	99% (active)	92.7% (active)
C[n+]1ccccc1C[n+]1ccccc1	4%	28%	67.4%	5%	17%	36.1%	1%	35%	66.8%	6%	14%	-10.1%	2%	20%	26.2%	15%	17%	53.9%
CCC1CCCCN1C(=S)N/N=C(\C)c1ccccn1 (stereo not given)	29%	98% (active)	90.5% (active)	19%	99% (active)	94.1% (active)	28%	99% (active)	89.8% (active)	21%	99% (active)	91.7% (active)	21%	99% (active)	90% (active)	23%	98% (active)	90.5% (active)
Nc1ccc(Oc2ccccc2)c(Cl)c1	10%	91% (active)	97.6% (active)	-15%	30%	92.5% (active)	4%	61%	97.6% (active)	3%	60%	93.5% (active)	69%	52%	90.5% (active)	7%	72% (active)	98% (active)
CCOc1ccc2c(c1)/C(=C\C=C\C1CC(C)C3CC(OCC)CCC3N1CC)CC(C)N2CC (stereo not given)	-7%	85% (active)	28.6%	-1%	88% (active)	88.2% (active)	-10%	92% (active)	33.9%	0%	83% (active)	83% (active)	4%	82% (active)	83.7% (active)	0%	86% (active)	81.5% (active)
CN1CCC(c2ccccc2)(c2ccccc2)C(=O)C1	11%	95% (active)	95.2% (active)	-5%	83% (active)	94% (active)	21%	95% (active)	93.8% (active)	15%	69%	74.3% (active)	34%	96% (active)	89.2% (active)	47%	95% (active)	94.5% (active)
Cc1cc(O)c2c(c1)C(=O)C(c1c(C)cc3c(c1O)C(=O)C1OC1C3=O)=CC2=O (stereo not given)	98% (active)	96% (active)	76.8% (active)	99% (active)	96% (active)	76.2% (active)	99% (active)	95% (active)	89.7% (active)	98% (active)	95% (active)	79.3% (active)	99% (active)	95% (active)	79.2% (active)	98% (active)	97% (active)	87.8% (active)
O=C(c1ccccc1)C(O)C(Br)(CBr)c1ccccc1 (stereo not given)	19%	97% (active)	90.7% (active)	11%	98% (active)	94.5% (active)	4%	98% (active)	97.3% (active)	15%	82% (active)	94.8% (active)	2%	98% (active)	96.8% (active)	6%	97% (active)	93.7% (active)
NC(=S)N/N=C\c1nccc2c(C(F)(F)F)cccc12	-4%	96% (active)	89% (active)	2%	96% (active)	91.4% (active)	6%	96% (active)	90.5% (active)	-10%	94% (active)	88.2% (active)	-5%	95% (active)	89.7% (active)	7%	95% (active)	89.2% (active)
CN(C)c1ccc2cc3c(cc2c1)Oc1ccccc1N3.[Cl][Zn][Cl]	36%	90% (active)	84.2% (active)	38%	95% (active)	85% (active)	37%	94% (active)	87.8% (active)	29%	94% (active)	83.9% (active)	48%	95% (active)	83.8% (active)	42%	91% (active)	83.3% (active)
CCOC(=O)c1[nH]c(C#N)c(C(=O)OCC)c1C	6%	76% (active)	4.15%	1%	23%	26.4%	3%	17%	33.8%	1%	45%	12.6%	3%	48%	53.2%	4%	66%	10%
Cn1ccc(=Nc2ccc(NC(=O)c3ccc(N=c4ccn(C)c5ccc([N+](=O)[O-])cc45)cc3)cc2)cc1	86% (active)	98% (active)	79.7% (active)	80% (active)	98% (active)	87.4% (active)	92% (active)	98% (active)	87.3% (active)	83% (active)	96% (active)	76.6% (active)	93% (active)	99% (active)	87.5% (active)	72% (active)	95% (active)	84.8% (active)
CCSc1nc2ccccc2o1	7%	0%	54.4%	0%	-1%	39.6%	6%	2%	9.4%	6%	-2%	30.6%	3%	-2%	42.6%	3%	-3%	-15.7%
CC(C)c1ccc(C(=O)OC2CCCC2)cc1	8%	98% (active)	96.5% (active)	9%	100% (active)	99.2% (active)	9%	99% (active)	54.6%	6%	99% (active)	94.3% (active)	4%	99% (active)	53%	4%	99% (active)	93.3% (active)
CN1CSC(=S)N(Cc2ccccc2)C1	20%	78% (active)	73.6% (active)	-5%	76% (active)	87.8% (active)	15%	67%	86.6% (active)	19%	41%	21.2%	25%	90% (active)	88.3% (active)	-2%	89% (active)	75.3% (active)
